This passage reports sensor-assay potency score (higher = more potent) results from the OligoGym collection.
Also: reference of the scale not given here.

The first assay deals with PITPNM3. Description: pooled miR-30 sensor sort-seq; sequence = guide strand. Conditions: shRNA.
Sequence TAGACAGAGATGTCCTTCGTGG showed a sensor-assay potency score (higher = more potent) of -0.052.

Regarding TATGTGATGCGACCACTGCTGT, the sensor-assay potency score (higher = more potent) is -0.671.

For TTGCGCAGGATCATGCGCGAGT, the sensor-assay potency score (higher = more potent) was -0.913.

Take TTCAGGTGAGAGACAAGCGAGA: the sensor-assay potency score (higher = more potent) is -0.748.

The next assay has as its target PKD2L1. Described as above. Conditions: shRNA.
Take TAGTAGAAGATGAAGACGCAGA: the sensor-assay potency score (higher = more potent) was -0.533.

Take TTCAAAGATCTCTGAATCCTGA: the sensor-assay potency score (higher = more potent) is 0.0945.

For TACTTGAATATCTTGATCCAGG, the sensor-assay potency score (higher = more potent) is -0.611.

In turn, TAGTAATAAGCACTGGAGCTTG gave a sensor-assay potency score (higher = more potent) of -0.791.

Sequence TTGTTGTACTGTGTCTGCCAGA gave a sensor-assay potency score (higher = more potent) of -0.963.

On to TTGTTGAAGCTGATGTACTTGA, for which the sensor-assay potency score (higher = more potent) was -0.253.

As to TTGACTGTGCGGATTTGCCAGG, the sensor-assay potency score (higher = more potent) is -0.754.

Sequence TTCATCTTCAGGCTTCTTGGGT yielded a sensor-assay potency score (higher = more potent) of -0.0602.

For TTGAATATCTTGATCCAGGCGA, the sensor-assay potency score (higher = more potent) stood at 0.38.

The next assay addresses PKIA. The assay is described as above. To be noted: shRNA.
On to TAGAACTTCGTTGTGCATCTTC, for which the sensor-assay potency score (higher = more potent) turned out to be 0.489.

TCTTGTTGATATCAAGACCTGC: the sensor-assay potency score (higher = more potent) was -0.396.

In turn, TCATCATCTAGGTCGGAGCTAC showed a sensor-assay potency score (higher = more potent) of -0.746.

Sequence TATTGCATTTCTTCTACCTGTT returned a sensor-assay potency score (higher = more potent) of 0.0658.

The sequence TTTACTGGGTGAACACTTGAGC gave a sensor-assay potency score (higher = more potent) of -0.0975.

TTTAACATGATAATGAGCAGGT: the sensor-assay potency score (higher = more potent) was 0.937.

TTTGTTCTGTAGAACTTCGTTG returned a sensor-assay potency score (higher = more potent) of 0.16.

Sequence ATCTTCTTCACCTTCTGTCTTG returned a sensor-assay potency score (higher = more potent) of -0.736.

As for TACAGGAAGAATCATCATCTAG, the sensor-assay potency score (higher = more potent) was -0.916.

TTGTTCTGTAGAACTTCGTTGT gave a sensor-assay potency score (higher = more potent) of 0.279.

TAACATGATAATGAGCAGGTTC came in with a sensor-assay potency score (higher = more potent) of 0.186.

TTCAAGGCTAATTCATTGCTGT: the sensor-assay potency score (higher = more potent) was 0.0225.
